Experimental data: PubChem BioAssay (NCI)
About 83,000 compounds went through this panel and 20% of them were active in at least one assay; those are over-represented in the sample as a whole.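 Note: values are percent growth. 100 is the growth of untreated cells, values between 100 and 0 indicate rising inhibition; between -100 and 0 indicates cell death.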 Calls of active or inactive are those of the source. The calls were made as follows: active = growth percent below 10; inactive = the rest.

Legend:
Assay in all cases: NCI-60 one-dose screen, 48 h (100 = growth as untreated, 0 = no growth, -100 = all killed)
Conditions in all cases: 10 µM unless noted
[1] = tested on: T-47D breast
[2] = tested on: BT-549 breast
[3] = tested on: MDA-MB-435 melanoma
[4] = tested on: SW-620 colon
[5] = tested on: MCF7 breast
[6] = tested on: HCT-116 colon
[7] = tested on: HCC-2998 colon
[8] = tested on: KM12 colon

Measured: growth

COc1ccc(/C=C2\N=C(c3cccnc3)N(c3ccccc3)NC2=O)cc1
inactive: [1] 90.2% | [2] 94.3% | [3] 97.3% | [4] 92.3% | [5] 91.5% | [6] 97.1% | [7] 99.7% | [8] 95.3%

COc1ccc(-c2nn(-c3cccc(Cl)c3)cc2/C=C2\C(=N)N(c3ccccc3)N=C2N)cc1
inactive: [1] 28.6% | [2] 101% | [3] 31.3% | [4] 32.5% | [5] 26.6% | [6] 51.3%
active: [7] 0.0499% | [8] -25.2%

CC1=C(C(=O)Nc2ccc(F)cc2)C(c2ccccc2)C2=C(CC(C)(C)CC2=O)N1 (centres undefined)
inactive: [1] 63.6% | [2] 91.1% | [3] 90.3% | [4] 89.7% | [5] 67.1% | [6] 73.6% | [7] 103% | [8] 84.5%

CN(C)c1ccc(C(c2ccccc2)c2ccc(N(C)C)cc2)cc1
inactive: [1] 86.7% | [2] 101% | [3] 97% | [4] 93.4% | [5] 90.3% | [6] 80.6% | [7] 95.7% | [8] 91.5%

COc1ccc(Nc2ncnc3c2sc2nc(C)cc(C)c23)cc1
inactive: [1] 89.6% | [2] 104% | [3] 98.7% | [4] 108% | [5] 80.1% | [6] 90.4% | [8] 96.7%

COS(=O)(=O)CCN(CCOS(C)(=O)=O)S(C)(=O)=O
inactive: [1] 98% | [2] 97.5% | [3] 108% | [4] 107% | [5] 96% | [7] 98% | [8] 105%

C/C(CC(=O)NNc1ccc([N+](=O)[O-])cc1)=N\Nc1ccc([N+](=O)[O-])cc1
inactive: [1] 50% | [2] 99.6% | [3] 35.4% | [4] 48.6% | [5] 83.8% | [6] 47.3% | [7] 74.5% | [8] 25.4%

O=C1OCC2=C1C(c1cccc(Br)c1)c1cc3c(cc1N2CCO)OCCO3 (centres undefined)
inactive: [1] 76.9% | [2] 21.4% | [4] 21.3% | [5] 18.2%
active: [3] -40.4% | [6] 6.29% | [8] -33.9%

COc1cc2nccc(Oc3ccc(NC(=O)C4(C(=O)Nc5c(F)cc(F)cc5F)CC4)cc3)c2cc1Oc1ccc(N)cn1
inactive: [1] 29% | [2] 74.2% | [4] 40.3% | [5] 31.7% | [7] 81.5% | [8] 15.5%
active: [3] 3.8%

O=C(C=P(c1ccccc1)(c1ccccc1)c1ccccc1)CCl
active: [1] -73.8% | [2] -11.3% | [3] -98.6% | [4] -50.7% | [5] -16.6% | [7] -21.6% | [8] 1.36%

COc1ccc(C2C3=C(COC3=O)N(CCO)c3cc(OC)c(OC)cc32)cc1 (centres undefined)
inactive: [1] 91.3% | [2] 100% | [3] 112% | [4] 101% | [5] 103% | [6] 103% | [8] 106%

O=C1C=CC(=O)N1c1cccc(N2C(=O)C=CC2=O)c1
inactive: [2] 113% | [3] 103% | [5] 65.9% | [7] 130% | [8] 122%
active: [1] -13.6% | [4] 4.72%

O=C(Nc1ccccc1)C(CCCCN1C(=O)c2ccccc2C1=O)N1C(=O)c2ccccc2C1=O (centres undefined)
inactive: [1] 105% | [2] 104% | [3] 108% | [4] 102% | [5] 101% | [6] 107% | [8] 100%

CCSc1ccc([C@@H]2[C@@H](N)C(=O)N2c2cc(OC)c(OC)c(OC)c2)cc1
inactive: [1] 60.3% | [2] 32.7% | [4] 25.8% | [5] 19.6% | [7] 31.2% | [8] 19.4%
active: [3] -59.7%

OC(c1cc2cc(Cl)ccc2c2cc(C(F)(F)F)ccc12)C1CCCCN1 (centres undefined)
inactive: [2] 54.7%
active: [1] -82.1% | [3] -66.1% | [4] -78.3% | [5] -86.3% | [7] -86.9% | [8] -90.9%

COC(=O)C1(C)COP(=O)(NC23CC4CC(CC(C4)C2)C3)OC1 (centres undefined)
inactive: [1] 111% | [2] 99.7% | [3] 105% | [4] 100% | [5] 102% | [6] 108% | [8] 102%

COc1cc(NC(C)CCCN)c2ncccc2c1Oc1ccc(Cl)cc1 (centres undefined)
inactive: [1] 76.8% | [2] 86.2% | [3] 90.7% | [4] 73.5% | [5] 71.3% | [7] 49.8% | [8] 69.2%

NC(=Nc1ccccc1)SCCCSC(N)=Nc1ccccc1
inactive: [1] 70.1% | [2] 92.9% | [3] 89.8% | [4] 95.4% | [5] 90.9% | [7] 99.2% | [8] 94.7%

CSC(=S)N/N=C(\C)c1ccccn1
inactive: [1] 21.8% | [2] 28.8% | [3] 35.8% | [4] 29.5% | [7] 28% | [8] 19.9%
active: [5] 7.66%

CCc1ccc2c(c1)N(CCO)C1=C(C(=O)OC1)C2c1cccc(Br)c1 (centres undefined)
inactive: [1] 47.5% | [2] 46.6% | [4] 26.8% | [5] 21.1% | [6] 26.9% | [8] 19.2%
active: [3] -62.5%

COc1ccc(CCN2COc3c([C@@H](C)CCC=C(C)C)ccc(C)c3C2)cc1OC
active: [1] -23% | [7] -70.3%
inactive: [2] 87.9% | [3] 61.4% | [4] 40.4% | [5] 40.6% | [8] 51.8%

O=C(/C=C/c1ccccc1)n1c(-c2ccccc2)nc2ccccc21
inactive: [1] 97.3% | [2] 112% | [3] 99.9% | [4] 102% | [5] 97.5% | [6] 109% | [8] 104%

Fc1ccc(-c2ccnc3nc(-c4ccncc4)nn23)cc1
inactive: [1] 90.1% | [2] 93.8% | [3] 107% | [4] 30.3% | [5] 86.1% | [6] 95.1% | [8] 99.8%

Cc1nc2c(-c3cnc(N)nc3)nc(N3CCOCC3)nc2n1C(C)C
inactive: [4] 11.3% | [6] 17.2%
active: [1] -18% | [2] -3.32% | [3] 4.17% | [5] 9.9% | [8] 5.78%

CSCCC1NC(=O)C(C(C)=Nc2ccccc2)=C1O (centres undefined)
inactive: [1] 103% | [2] 105% | [3] 95.4% | [4] 104% | [5] 91.3% | [7] 113% | [8] 79.3%

C=C(C)C1CCC2(C(=O)O)CCC3(C)C(CCC4C5(C)CCC(O)C(C)(C)C5CCC43C)C12 (centres undefined)
inactive: [3] 48.6% | [4] 19.6%
active: [1] -1.03% | [2] -57.5% | [5] 1.31% | [6] -88.5% | [8] -26.6%

CC1=C(C(=O)Nc2ccc(F)cc2)C(c2ccc(C)cc2)C2=C(CC(C)(C)CC2=O)N1 (centres undefined)
inactive: [1] 85.2% | [2] 97.2% | [3] 94.9% | [4] 81.9% | [5] 91.1% | [7] 107% | [8] 102%
